Measurements reported in PubChem BioAssay (NCI).
The panel holds about 83,000 compounds, 20% with a hit somewhere; the sample as a whole holds those more often.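 Interpretation: 100, growth as untreated; towards 0, rising growth inhibition; 0, no net growth; 0 to -100, cell death. Compounds scoring below 10 were considered active.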 A number with no mark means an inactive call. The source made the active and inactive calls.

These compounds were tested on SR leukemia (assay: NCI-60 one-dose screen, 48 h (100 = growth as untreated, 0 = no growth, -100 = all killed)). Settings: 10 µM unless noted.

Structure (SMILES)	growth
C#CCOc1ccc(C(Nc2cc(Cl)ccc2Cl)c2nnnn2C2CCCCC2)cc1 (stereo not given)	87.6%
Oc1ccc(CSc2nnc(-c3cnccn3)n2-c2ccccc2)c2cccnc12	42.1%
O=C(COc1ccc(C2SCC(=O)N2c2ccccc2)cc1)c1ccccc1 (stereo not given)	91.5%
c1ccc(-c2c(-c3ccccc3)[n+](Cc3ccc4ccccc4c3)c(-c3ccccc3)n2Cc2ccc3ccccc3c2)cc1	-41.1% (active)
O=C1[C@H]2Cc3c([nH]c4ccccc34)[C@H](c3ccc(Cl)cc3)N2C(=O)CN1C1CCN(Cc2c(Cl)cccc2Cl)CC1	22.2%
COc1ccc(/C=C/C(=O)c2nnn(-c3ccc(Br)cc3)c2C)cc1OC	52.6%
CCC(CC)N1C(=O)/C(=c2\sc3n(c2=O)C2C(NN=3)N(CC)C(=O)N2CC)c2ccccc21 (stereo not given)	5.6% (active)
COc1ccc(-c2nnc(SCc3ccc(O)c4ncccc34)n2-c2ccccc2)cc1	34.3%
C=C(C)[C@@H]1CC[C@]2(C(=O)NCCCN(CCC#N)CCC#N)CC[C@]3(C)[C@H](CC[C@@H]4[C@@]5(C)CCC(=O)C(C)(C)[C@@H]5CC[C@]43C)[C@@H]12	95.7%
O=C(COc1ccc(C2SCC(=O)N2c2ccc(F)cc2)cc1)c1ccccc1 (stereo not given)	65.1%
NCCN1CCN(c2nc(-c3ccccc3)nc3nc(-c4ccccc4)oc23)CC1	20.7%
Cc1ccc(NC(=O)c2cccc(CN3CCN(C)CC3)c2)cc1Oc1ccc(-c2[nH]nc3ncnc(N)c23)cc1	6.56% (active)

The compounds below were run on RPMI-8226 leukemia in the same assay as above. Settings: 10 µM unless noted.

Structure (SMILES)	growth
C=C1C(=O)O[C@@H]2C[C@@H](C)[C@H](OC)CC(=O)[C@](C)(OC(C)=O)C[C@H](OC(=O)/C(C)=C\C)[C@@H]12	68.3%
O=C1[C@H]2Cc3c([nH]c4ccccc34)[C@@H](c3ccc(Cl)cc3)N2C(=O)CN1C1CCN(Cc2c(Cl)cccc2Cl)CC1	88.4%
COc1ccc(Cn2cc3c(c2-c2ccccc2)CCCc2cnoc2-3)cc1	59.8%
COc1ccc(-c2oc3cc(O)cc(O)c3c(=O)c2OC)cc1O	17.4%
N/C(=N\OC(=O)CSc1nc2ccccc2s1)c1ccc2ccccc2c1	110%
CCOC(=O)C1=C(C)Nc2nc3ccccc3n2C1c1ccccc1 (stereo not given)	97.4%
CS(=O)(=O)c1ccc(-c2nn(-c3ccccc3)cc2/C=N/NC(=O)c2ccncc2)cc1	115%
Cc1cc(O)c2c(c1)C(=O)C(c1c(C)cc3c(c1O)C(=O)C=CC3=O)=CC2=O	15.2%
N#Cc1c(NC(=O)c2ccccc2C(F)(F)F)sc2c1CCC(=O)C2	-2.1% (active)
CCOC(=O)C1=C(C)N=C2Sc3ccccc3N2C1c1ccccc1 (stereo not given)	73.4%
CN(C)c1ncc(/C=C2\SC(=S)N(Cc3ccccc3Cl)C2=O)s1	86.3%
CCN1C(=O)N(CC)C2SC(N/N=C/c3ccc(OC)cc3)=NC21 (stereo not given)	17.6%
O=C1[C@@H]2Cc3c([nH]c4ccccc34)[C@H](c3c(Cl)cccc3Cl)N2C(=O)CN1C1CCN(Cc2c(F)cccc2F)CC1	67.9%
CC1OC(O[C@@H]2[C@H](O)C(CO)OC(O[C@H]3COC(O[C@H]4CC[C@]5(C)[C@H]6CC[C@]78OC[C@@]9(CC[C@](C)(C=O)C[C@H]97)C(=O)C[C@@]8(C)[C@]6(C)CC[C@H]5C4(C)C)[C@@H](O)[C@@H]3O)[C@H]2OC2OC[C@@H](O)[C@@H](O)[C@@H]2O)[C@@H](O)[C@@H](O)[C@H]1O (stereo not given in full)	101%
CC(=O)NC(C)(C)C(=O)N1CCC[C@H]1C(=O)NC(C)(C)C(=O)N[C@@H](C)C(=O)NC(C)(C)C(=O)NC(C)(C)C(=O)N[C@@H](CCC(N)=O)C(=O)NC(C)(C)C(=O)N[C@H](C(=O)NC(C)(C)C(=O)NCC(=O)N[C@@H](CC(C)C)C(=O)NC(C)(C)C(=O)N1CCC[C@H]1C(=O)N[C@H](C(=O)NC(C)(C)C(=O)NC(C)(C)C(=O)N[C@@H](CCC(N)=O)C(=O)N[C@@H](CCC(N)=O)C(=O)N[C@H](CO)Cc1ccccc1)C(C)C)C(C)C	-17.4% [4.25 µM] (active)
CC1(C)CC[C@]2(C(=O)O)CC[C@]3(C)C(=CCC4[C@@]5(C)C[C@@H](O)[C@@H]6OC(c7cccc([N+](=O)[O-])c7)OC[C@@]6(C)C5CC[C@]43C)C2C1 (stereo not given in full)	56%
Oc1ccccc1-c1nnc(SCc2ccc(O)c3ncccc23)n1-c1ccccc1	12.2%
O=c1c2c(O)cccc2oc2c3c(cc(O)c12)O[C@H]1OC=C[C@@H]31	93.7%
O=C(CN1C(=O)S/C(=C\c2ccccc2)C1=O)Nc1ccc(C(=O)/C=C/c2cc3ccccc3nc2Cl)cc1	26.2%

Structure (SMILES)	growth
O=C(/C=C/c1cccc(O)c1)c1ccc(O)cc1	18.7%
ClC(Cl)c1nc(-c2cccs2)n2nc(-c3ccccc3)cc2n1	-25.6% (active)
CC1OC(O[C@@H]2C(O)C(CO)OC(O[C@H]3COC(O[C@H]4CC[C@]5(C)[C@H]6CC[C@]78OC[C@@]9(CC[C@](C)(C=O)C[C@H]97)[C@H](O)C[C@@]8(C)[C@]6(C)CC[C@H]5C4(C)C)[C@@H](OC4OC(CO)[C@@H](O)[C@@H](O)[C@@H]4O)[C@@H]3O)[C@H]2OC2OC[C@@H](O)[C@@H](O)[C@@H]2O)[C@@H](O)[C@@H](O)[C@H]1O (stereo not given in full)	32.9%
O=C(CCCCCCN1CC(=O)N2[C@@H](c3cc(F)cc(F)c3)c3[nH]c4ccccc4c3C[C@H]2C1=O)NO	24.2%
N=c1c2cc(-c3ccccc3)oc2ncn1/N=C/c1ccccc1	99.1%
COc1cc(CNC(=O)/C=C/c2ccccc2)ccc1OCC(=O)NO	102%
C=C(C)[C@@H]1CC[C@]2(COS(C)(=O)=O)CC[C@]3(C)[C@H](CC[C@@H]4[C@@]5(C)CCCNC(C)(C)[C@@H]5CC[C@]43C)[C@@H]12	44.9%
C#CCOc1ccc(C(Nc2cc(Cl)ccc2Cl)c2nnnn2C2CCCCC2)cc1 (stereo not given)	81.1%
Oc1ccc(CSc2nnc(-c3cnccn3)n2-c2ccccc2)c2cccnc12	29.1%
O=C(COc1ccc(C2SCC(=O)N2c2ccccc2)cc1)c1ccccc1 (stereo not given)	91.9%
c1ccc(-c2c(-c3ccccc3)[n+](Cc3ccc4ccccc4c3)c(-c3ccccc3)n2Cc2ccc3ccccc3c2)cc1	-30.5% (active)
O=C1[C@H]2Cc3c([nH]c4ccccc34)[C@H](c3ccc(Cl)cc3)N2C(=O)CN1C1CCN(Cc2c(Cl)cccc2Cl)CC1	50.3%
COc1ccc(/C=C/C(=O)c2nnn(-c3ccc(Br)cc3)c2C)cc1OC	10.5%
CCC(CC)N1C(=O)/C(=c2\sc3n(c2=O)C2C(NN=3)N(CC)C(=O)N2CC)c2ccccc21 (stereo not given)	8.29% (active)
COc1ccc(-c2nnc(SCc3ccc(O)c4ncccc34)n2-c2ccccc2)cc1	10.9%
C=C(C)[C@@H]1CC[C@]2(C(=O)NCCCN(CCC#N)CCC#N)CC[C@]3(C)[C@H](CC[C@@H]4[C@@]5(C)CCC(=O)C(C)(C)[C@@H]5CC[C@]43C)[C@@H]12	103%
O=C(COc1ccc(C2SCC(=O)N2c2ccc(F)cc2)cc1)c1ccccc1 (stereo not given)	87.4%
NCCN1CCN(c2nc(-c3ccccc3)nc3nc(-c4ccccc4)oc23)CC1	-27.9% (active)
Cc1ccc(NC(=O)c2cccc(CN3CCN(C)CC3)c2)cc1Oc1ccc(-c2[nH]nc3ncnc(N)c23)cc1	48.7%
